The supplement of paper PMC6555819

Legend:
Assay in all cases: PBM binding z-score (relative to random genomic background probes); higher = stronger binding; sequences stand for … in GC…GCGATTGACAGCGTAGAATGAAGG
[1] = system: FXR:RXRa (NR concentration 270 nM, RXRa partner concentration 90 nM)
Method in brief: (§1)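 Scanned fluorescence from custom Agilent 4×180K protein-binding microarrays was regression-normalized. Binding z-scores use random background probes as reference. Ligand-free nuclear receptor dimers were incubated on the arrays for 1 h and detected with antibodies against each partner (one per run).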

[2] = system: LXRa:RXRa (NR concentration 270 nM, RXRa partner concentration 90 nM)
Method in brief: as §1

[3] = system: LXRa homodimer (NR concentration 270 nM)
Method in brief: as §1

[4] = system: LXRb:RXRa (NR concentration 270 nM, RXRa partner concentration 90 nM)
Method in brief: as §1

[5] = system: LXRb homodimer (NR concentration 270 nM)
Method in brief: as §1

[6] = system: PPARa:RXRa (NR concentration 270 nM, RXRa partner concentration 90 nM)
Method in brief: as §1

[7] = system: PPARg:RXRa (NR concentration 180 nM, RXRa partner concentration 90 nM)
Method in brief: as §1

[8] = system: PPARg:RXRa 270nM:90nM, anti-RXR (NR concentration 270 nM, RXRa partner concentration 90 nM)
Method in brief: as §1

[9] = system: PPARg:RXRa 30nM:10nM, anti-RXR (NR concentration 30 nM, RXRa partner concentration 10 nM)
Method in brief: as §1

[10] = system: PPARg:RXRa 90nM:30nM, anti-RXR (NR concentration 90 nM, RXRa partner concentration 30 nM)
Method in brief: as §1

[11] = system: PPARg:RXRa DBDmut IVT, anti-RXR (DBD mutation: RXRa K156A/R161A, NR concentration 270 nM, RXRa partner concentration 90 nM)
Method in brief: as §1

[12] = system: PPARg:RXRa IVT, anti-PPARg (NR concentration 270 nM, RXRa partner concentration 90 nM)
Method in brief: as §1

[13] = system: PPARg DBDmut:RXRa IVT, anti-PPARg (DBD mutation: PPARg1 K132A/R137A, NR concentration 270 nM, RXRa partner concentration 90 nM)
Method in brief: as §1

[14] = system: PPARg DBDmut IVT, anti-PPARg (DBD mutation: PPARg1 K132A/R137A, NR concentration 270 nM)
Method in brief: as §1

[15] = system: PPARg homodimer (NR concentration 180 nM)
Method in brief: as §1

[16] = system: PXR:RXRa (NR concentration 270 nM, RXRa partner concentration 90 nM)
Method in brief: as §1

[17] = system: PXR homodimer (NR concentration 270 nM)
Method in brief: as §1

[18] = system: RARa:RXR (NR concentration 270 nM, RXRa partner concentration 90 nM)
Method in brief: as §1

[19] = system: RARa homodimer (NR concentration 270 nM)
Method in brief: as §1

[20] = system: RARb:RXRa (NR concentration 270 nM, RXRa partner concentration 90 nM)
Method in brief: as §1

Sequence | PBM binding z-score [1] | PBM binding z-score [2] | PBM binding z-score [3] | PBM binding z-score [4] | PBM binding z-score [5] | PBM binding z-score [6] | PBM binding z-score [7] | PBM binding z-score [8] | PBM binding z-score [9] | PBM binding z-score [10] | PBM binding z-score [11] | PBM binding z-score [12] | PBM binding z-score [13] | PBM binding z-score [14] | PBM binding z-score [15] | PBM binding z-score [16] | PBM binding z-score [17] | PBM binding z-score [18] | PBM binding z-score [19] | PBM binding z-score [20]
CCTAGCAGGCCAATCTGGGTCACTCGAGGCTTGA | -0.0192 | 1.35 | -0.447 | 0.667 | -1 | 2.98 | 1.69 | 1.96 | 0.0407 | 1.13 | 4.16 | 4.75 | -0.336 | 0.34 | 1.39 | 1.1 | -0.592 | 1.85 | -0.324 | 1.56
TCATAGAGGTAAATGCTAGGTGAAAGTCCGATCT | 0.371 | 1.08 | -0.125 | 0.395 | -0.74 | 1.24 | 0.339 | 1.7 | 2.66 | 2.06 | 2.05 | 1.32 | -0.394 | -0.601 | 0.164 | 0.0496 | -0.193 | 0.932 | -0.0762 | 0.439
ACTTTTAGTTGACTTAGGGCAACCGATACGACGC | 0.918 | 0.796 | 0.546 | 0.578 | 1.38 | 0.361 | 0.9 | 0.521 | 0.607 | 0.54 | 0.679 | 0.936 | 1.38 | 1.82 | 0.639 | 0.436 | 0.106 | 0.954 | 0.984 | 1.23
CAGCCTAGGTCAGGACCAGTATAGGAGGAACGTT | 1.48 | 0.848 | -0.0859 | 0.663 | -0.972 | 1.94 | 0.905 | 0.922 | -0.12 | 0.355 | 1.07 | 1.37 | -0.507 | -1.17 | 0.861 | 0.277 | -0.104 | 0.885 | 0.139 | 3.26
AGTCGAAGTTCATCTAGGTAACGTAAGATATGCT | 2.95 | 2.8 | 1.21 | 1.62 | 0.0848 | 2.8 | 1.9 | 2.32 | 0.883 | 1.66 | 0.32 | 2.06 | 0.625 | 0.713 | 1.04 | 3.3 | 2.97 | 1.67 | 0.799 | 3.05
GCGGCTAGGTCAGGTTGGTCAGCTAACGGGTACG | 1.14 | 0.573 | -0.172 | 0.648 | -0.613 | 1.33 | 0.166 | 0.609 | -0.687 | 0.275 | 1.28 | 1.36 | -1.08 | -0.633 | 0.749 | 0.325 | -0.293 | 0.825 | -0.0979 | 3.26
GAAACGAGGGCATTCGAGTTGATAGCATGGCGAT | 1.71 | 2.15 | -0.383 | 0.442 | -0.542 | 2.05 | 1.35 | 1.32 | 0.0683 | 0.829 | 4.26 | 3.42 | 0.513 | 0.0284 | -0.429 | 3.68 | 1.26 | 0.561 | 0.0115 | 1.85
ACTAGTTGGTCAGCTGAGGTCCCACACAATTCGG | 0.639 | -0.375 | -0.16 | -0.219 | 0.179 | -0.1 | 0.275 | -0.102 | -0.52 | -0.3 | 0.847 | 1.02 | -0.38 | 1.01 | 0.419 | 0.0973 | -0.424 | 0.479 | -0.0479 | 0.921
CTACCAAGGTGAACTAGGTCGTTGATTACTATTC | 1.2 | 1 | 0.238 | 1.61 | -0.516 | 2.59 | 1.12 | 1.6 | 0.168 | 1.05 | 3.53 | 3.8 | 0.391 | 0.182 | 0.824 | 1.4 | 0.424 | 1.61 | 0.0789 | 1.97
CCGAGTACGTTATGGGGCATTCAGGCAACGGTGA | -0.345 | -0.442 | -0.712 | -0.213 | -0.602 | -0.079 | 0.408 | -0.152 | -0.465 | -0.83 | 0.389 | 0.0516 | -0.885 | -0.78 | -0.751 | -0.602 | -0.398 | -0.541 | -0.162 | 0.16
CCTACTGGGCCCAGGTCATTGATCAGTCAAAGCA | 1.37 | 1.52 | 0.696 | 1.88 | -0.506 | 2.17 | 0.602 | 1.4 | 0.0346 | 0.505 | -0.465 | 1.3 | -0.756 | -1.2 | 0.811 | 1.72 | 0.241 | 2.05 | 0.064 | 1.95
AGTCAAAGTTCAGGACCAGGTAACGTAAAGCACG | 4.33 | 3.63 | 1.19 | 1.72 | 0.134 | 3.32 | 4.94 | 4.9 | 2.16 | 4.19 | -0.279 | 1.91 | 0.221 | 0.246 | 1.9 | 2.47 | 1.19 | 2.67 | 0.885 | 4.37
TCATATAGGTAATACAGGTGACAGTCGGCATCTA | 1.08 | 1.27 | 0.299 | 0.966 | 0.0585 | 1.77 | 1.81 | 2.52 | 3.86 | 3.05 | 4.18 | 3.85 | 1.35 | 1.53 | 1.04 | 0.765 | 0.723 | 1 | 1.35 | 0.683
CGTCCAAGGTCATTGCTAGGTCAGTGAAAGCATT | 6.96 | 5.75 | 3.09 | 4.57 | 1.37 | 5.32 | 3.8 | 5.08 | 1.55 | 3.62 | 3.23 | 4.03 | -0.074 | -0.854 | 4.11 | 5.16 | 2.4 | 5.71 | 0.612 | 5.04
